# Bioassay records: PubChem, National Center for Advancing Translational Sciences (NCATS)
# This is a sample that favours compounds with a hit; in the whole collection about 3.2% have one here.
# IL2 activator: qHTS of IL-2 Activators | AID 652025, 2013 | IL-2 activation reporter assay, cell-based qHTS; stimulated with anti-CD3/CD4/CD28 beads; in transgenic mouse T cells | actives 0.065% (n = 360,000) | activation, % (series mostly up to about 46 µM); in the data active = activation above about 50%; inconclusive = mostly about 30% to 49%; also: 0% is about no effect
#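 Quantitative HTS in unstimulated transgenic mouse T cells, with memory T cells as non-tolerant control and PMA/ionomycin as tolerance-bypass control. Compound pretreatment lasted 60 minutes before 18 h bead stimulation; EGFP/DsRed fluorescence read.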
# BRCA1 expr act: qHTS Assay to Identify Small Molecule Activators of BRCA1 Expression | MCF7-BRCA1-FFLuc reporter, luminescence, 48 h; response scale: scaled: vehicle 0%, 10 µM genistein 100% | Potency, µM (titrated, usually from 46.1 µM), without a hit: top-dose activation, usual class: activators | actives 1.1% (n = 380,000) | AID 624202, 2012; also: potency is read from the fitted curve at half-maximal effect; nearly all actives have a fitted effect of over 80% in size
#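 Luminescence from a BRCA1-driven firefly luciferase in MCF7 cells was read after 48 h compound exposure at 37 C. Data normalized against DMSO and a 10microM genistein activation control, then curve-fitted across the titration.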
# Nrf2 inh: Nrf2 qHTS screen for inhibitors. AID 504444, 2011. A549 ARE-Fluc reporter, luciferase luminescence, 18-24 h. Potency, µM (doses to about 46 µM), inactives show top-dose activity change, negative = inhibition, hits mostly inhibitors. actives 2.1% (n = 360,000); also: potency is read from the fitted curve at half-maximal effect; % is scaled to controls: 0 for no effect and ±100 for the full control effect; nearly all actives have a fitted effect of over 60% in size
#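 Reporter: ARE-Fluc in A549. Exposure: 18-24 h, 37 °C, 5% CO2, 5% FBS OPTI-MEM. Readouts: fluorescent cytotoxicity (CellTiter-Fluor), then luminescent Nrf2 signal after BugLite.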
# Nrf2 activator: qHTS of Nrf2 Activators | AREc32 ARE-luciferase reporter (MCF7-derived line), luminescence, 24 h | AID 624171, 2012 | actives 0.31% (n = 410,000) | Potency, µM (highest dose often 46.1 µM), for inactives: at the highest dose activation, hits mostly activators; also: potency is read from the fitted curve at half-maximal effect; % of control where 0% means no effect; nearly all actives have a fitted effect of over 65% in size
#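 Nrf2 activation is followed as ARE-luciferase induction in the AREc32 line after one day of compound treatment; luminescence is read with Steady-Glo.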
# p53 reactivator: qHTS assay for re-activators of p53 using a Luc reporter. H1299 p53-A138V BP100-luciferase reporter, luminescence, 24 h. Potency, µM (highest dose often 92.2 µM), for the others: at the highest dose activity change, positive = activation, actives largely listed as activators. actives 0.063% (n = 320,000). AID 504706, 2011; also: potency is read from the fitted curve at half-maximal effect; % of control where 0% means no effect; nearly all actives have a fitted effect of over 45% in size
#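 H1299 (p53-null), stable ts p53-A138V + BP100-Luc; 1000 cells/well, Opti-MEM/10% FBS; cpd 4 pt, 1:5; 24 h, 37 deg C, 5% CO2; detection reagent 10 min RT; luminescence.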
# A549 viability: Nrf2 qHTS screen for inhibitors: counterscreen for cytotoxicity; A549 ARE-Fluc cells, CellTiter-Fluor viability, 18-24 h; Potency, µM (top dose mostly 46 µM), for the others: top-dose activity change, negative = cytotoxicity, hits mostly inhibitors; actives 0.16% (n = 390,000); AID 504648, 2011; also: potency is read from the fitted curve at half-maximal effect; % is scaled to controls: 0 for no effect and ±100 for the full control effect
#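 A549 ARE-Fluc cells in 5% FBS OPTI-MEM, 5000 cells/well, rested 2 h then exposed to compounds in concentration-response for 18-24 h at 37 °C. Viability by CellTiter-Fluor fluorescence (Ex 405/Em 525) after 30 min; luciferase luminescence (BugLite, 15 min, RT) read afterwards.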
# Starred values were filed as active, the others as inactive; ? = inconclusive; . = no result shown; [ ] = another dose, or the depositor's remark. Unless noted, calls follow the shape of the dose curve; as a rule, active = well fitted curve in the direction sought with a large enough effect; inconclusive = small, poorly fitted or top-dose-only effect, or another doubt; inactive = no such curve, though single readings can be large; an effect the other way counts as inactive or inconclusive.
SMILES,IL2 activator,BRCA1 expr act,Nrf2 inh,Nrf2 activator,p53 reactivator,A549 viability
Cn1c(=O)n(C)c2cc(NS(=O)(=O)c3ccc(F)cc3)c(NCc3ccccc3)cc21,.,.,?,12.6µM*,.,2.5%
CCN1/C(=C/C(C)=O)Sc2ccc(OC)cc21,-2.1,-40.0%,2.0%,-0.4%,?,-1.6%
CCOCCCNC(=O)Cn1nc(C)n2c(cc3cc(C)ccc32)c1=O,.,.,?,0.1%,.,-13.4%
COc1ccc(-n2cc(-c3ccc4c(c3)OCO4)n(CC(=O)Nc3cccc(C)c3)c2=O)cc1,.,.,-11.5%,0.9%,.,-3.0%
COc1ccc(C2Nc3ccccc3C(=O)N2Cc2ccccc2C(F)(F)F)cc1COc1ccc(NC(C)=O)cc1 (centres undefined),.,.,-3.9%,.,.,-0.3%
Cn1cccc1C(=O)NC1CCCCCC1,0.0,10µM*,?,4.3%,7.08µM*,1.3%
CCOC(=O)C(C(=O)OCC)C(C)(C)/C(C)=N\Nc1ccc([N+](=O)[O-])cc1[N+](=O)[O-],-1.0,-59.2%,?,7.4%,6.7%,?
CCOc1ccccc1CNC(=O)CN(c1ccc(C)cc1)S(=O)(=O)N(C)C,.,.,.,-0.7%,.,2.8%
Brc1ccccc1OCCCCn1cnc2ccccc21,-4.4,0.0%,7.31µM*,5.6%,2.1%,-22.3%
O=C(CN1CCN(S(=O)(=O)c2ccc(Br)cc2)CC1)N/N=C/c1cc([N+](=O)[O-])ccc1Cl,-0.9,-28.9%,-0.3%,12.6µM*,7.5%,1.5%
O=C(Nc1ccccc1)C1C2CCCCC21 (centres undefined),0.4,57.1%,?,2.6%,.,-1.6%
COc1ccc(CN2CCN(C(=O)C3CCN(S(=O)(=O)c4cccs4)CC3)CC2)c(OC)c1OC,-0.9,-10.5%,14.6µM*,-0.1%,-0.5%,-3.7%
O=c1c(CO)cc(CO)cc(CO)c1O,0.5,-0.8%,-1.6%,0.3%,5.1%,-5.3%
CCC(=O)Oc1c(Sc2ccc(Cl)cc2)c(C)nn1-c1ccccc1,.,.,-21.7%[9.27 µM],-4.1%,.,9.8%
Cc1ccc(NC(=O)CCn2nnc3ccccc32)c(C)c1,4.1,?,3.9%,0.4%,-3.4%,-4.8%
Cc1ccccc1SCC(=O)OCC(=O)Nc1sccc1C(N)=O,-2.4,-0.2%,15.7%,-0.2%,?,6.2%
COC(=O)c1cc2oc3ccccc3c2n1Cc1ccc(Cl)cc1,.,.,20.1%,18.1%,.,1.2%
NC(=O)c1ccccc1OCC(=O)Nc1ccc2c(c1)OCCO2,1.2,3.55µM*,-12.1%,1.6%,21.9%,2.9%
CCCCCNC(=O)c1cc2c(=O)n3ccccc3nc2n1C,.,.,18.4µM*,4.4%,.,-2.8%
CC1CCN(c2ncnc3ccccc23)CC1,-0.5,-52.2%,14.6µM*,-0.2%,1.4%,-13.6%
O=C1CN(c2ccccc2)C(=S)N1C(=O)c1ccc(Br)cc1,-0.2,3.16µM*,?,7.1%,-1.9%,0.2%
Cc1ccc(C)c(CSc2nnc(C)n3c2cc2sccc23)c1,.,.,25.9µM*,1.2%,.,-1.3%
CC(=O)c1ccc(NC(=O)CSCCO)cc1,0.6,28.3%,?,0.6%,?,2.6%
COc1ccc(C)cc1N=Nc1ccc(O)c2ncccc12,-4.2,-96.5%,?,5.6%,0.1%,?
C=CCn1c(NCc2ccc(OC)cc2O)nc2ccccc21,-0.2,12.6µM*,4.7%,3.9%,7.4%,7.1%
COc1ccc(NC(=O)c2cc3c(Cl)nc4ccccc4c3s2)cc1OC,2.1,-46.0%,10.3µM*,-0.7%,-7.1%,-28.0%
O=C(CN1C(=O)/C(=C/c2cccc(Cl)c2)SC1=S)NC1C=CS(=O)(=O)C1 (centres undefined),-1.7,-24.9%,10.6%,14.1µM*,0.3%,1.1%
CCOC(=O)c1cc(-c2ccccc2)n(-c2cccc(C(=O)Nc3ccc(OC)cc3)c2)c1C,.,.,.,-0.4%,.,-1.1%
